Data on 27 compounds can be found in paper PMC4336329 (PLoS ONE, 2015).

The campaign covered roughly 310,000 compounds. About 14,000 (4.5%) showed an effect of 50% or more. The effect is printed as a negative number. Shown is part of a subset that was picked to be rich in strong results.
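Note: peak tail current of the secondary pulse compared with the same well before compound.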

In the test the target is human ether-à-go-go-related gene (hERG) potassium channel (human, UniProt Q12809). Kind of test: primary screen, population patch clamp on CHO cells stably expressing hERG; higher = less effect of the substance.
human ether-à-go-go-related gene (hERG) potassium channel, sequence (Q12809 whole entry, looked up): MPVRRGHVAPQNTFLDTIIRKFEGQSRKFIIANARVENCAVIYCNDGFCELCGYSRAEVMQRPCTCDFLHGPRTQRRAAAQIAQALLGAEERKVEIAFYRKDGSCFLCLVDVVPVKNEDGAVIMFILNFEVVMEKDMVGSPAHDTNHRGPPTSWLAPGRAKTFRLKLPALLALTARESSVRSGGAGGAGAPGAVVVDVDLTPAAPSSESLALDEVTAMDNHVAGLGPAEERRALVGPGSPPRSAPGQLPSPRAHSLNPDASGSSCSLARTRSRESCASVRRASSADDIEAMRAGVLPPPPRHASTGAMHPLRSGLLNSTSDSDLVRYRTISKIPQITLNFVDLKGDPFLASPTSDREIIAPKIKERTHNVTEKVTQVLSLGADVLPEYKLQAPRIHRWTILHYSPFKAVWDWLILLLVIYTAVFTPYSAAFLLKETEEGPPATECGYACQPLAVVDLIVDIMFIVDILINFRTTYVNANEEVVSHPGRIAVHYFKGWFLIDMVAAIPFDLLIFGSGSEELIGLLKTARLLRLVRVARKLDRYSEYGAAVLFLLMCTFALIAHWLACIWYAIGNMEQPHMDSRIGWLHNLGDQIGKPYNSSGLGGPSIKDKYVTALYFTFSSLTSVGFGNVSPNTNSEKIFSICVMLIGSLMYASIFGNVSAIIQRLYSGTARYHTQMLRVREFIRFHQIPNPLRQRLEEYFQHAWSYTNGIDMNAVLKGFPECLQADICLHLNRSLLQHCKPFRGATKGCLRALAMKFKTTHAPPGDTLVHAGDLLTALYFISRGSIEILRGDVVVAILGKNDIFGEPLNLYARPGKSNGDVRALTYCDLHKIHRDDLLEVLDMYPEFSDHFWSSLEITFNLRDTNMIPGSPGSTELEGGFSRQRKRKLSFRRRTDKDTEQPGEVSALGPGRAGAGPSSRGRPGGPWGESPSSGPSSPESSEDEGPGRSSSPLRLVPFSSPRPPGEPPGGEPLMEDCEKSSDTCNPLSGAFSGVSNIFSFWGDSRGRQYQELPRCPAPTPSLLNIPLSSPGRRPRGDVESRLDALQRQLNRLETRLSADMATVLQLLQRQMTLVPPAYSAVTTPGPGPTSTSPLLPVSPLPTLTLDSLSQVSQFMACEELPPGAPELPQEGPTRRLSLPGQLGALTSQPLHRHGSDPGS
Regarding `NS(=O)(=O)c1ccc(N2C(=O)C(=O)/C(=C(/O)c3ccccc3)C2c2ccc(Cl)cc2)cc1` (stereo not drawn), the “hERG current change (%, negative = inhibition) at 10uM” value is reported as 18.1%.

As for `COc1ccc2[nH]c(=O)c(CN(CCO)S(=O)(=O)c3c(C)ccc4nsnc34)cc2c1`, the “hERG current change (%, negative = inhibition) at 10uM” value is -3.86%.

On to `CNC(=O)c1cc(S(=O)(=O)Nc2ccc3c(c2)OCO3)ccc1C`, for which the “hERG current change (%, negative = inhibition) at 10uM” value is given as 4.42%.

Consider `CCOC(=O)CC1CCCCN1Cc1nc(-c2ccc(F)c(OC)c2)oc1C` (stereo not drawn), for which the “hERG current change (%, negative = inhibition) at 10uM” value is -65.5%.

Regarding `Cc1cc(/C=C2\Cc3ccccc3C2=O)c(C)n1-c1ccccc1`, the “hERG current change (%, negative = inhibition) at 10uM” value was 1.62%.

Consider `O=c1c2ccccc2nc(/C=C/c2ccc(O)cc2)n1CCc1ccccc1`, for which the “hERG current change (%, negative = inhibition) at 10uM” value was -17.3%.

For `CCOC(=O)C1(CCCc2ccccc2)CCN(C2CCCC2)CC1`, the “hERG current change (%, negative = inhibition) at 10uM” value is listed as -69.7%.

Regarding `CN(CC1COc2ccccc2O1)C(=O)c1ccc(Cl)c(S(=O)(=O)N2CCCCCC2)c1` (stereo not drawn), the “hERG current change (%, negative = inhibition) at 10uM” value is -25.8%.

Consider `Cc1ccc(-n2c(-c3ccccc3)c[n+]3c2CCc2ccccc2-3)c(C)c1.[Br-]`, for which the “hERG current change (%, negative = inhibition) at 10uM” value was -93%.

Consider `COc1ccc(C(CNC(=O)c2cc3c(s2)CCC(C)C3)N2CCOCC2)cc1` (stereo not drawn), for which the “hERG current change (%, negative = inhibition) at 10uM” value is -54%.

As to `O=C(NCCc1nccs1)C1CCC(=O)N(CCc2ccc(Cl)cc2)C1` (stereo not drawn), the “hERG current change (%, negative = inhibition) at 10uM” value is given as -31.6%.

Consider `O=C(CC1C(=O)NCCN1Cc1ccoc1)NCCc1ccc(Cl)cc1` (stereo not drawn), for which the “hERG current change (%, negative = inhibition) at 10uM” value was -53.7%.

Take `O=C(NCCc1c[nH]c2ccccc12)/C(=C\c1cccnc1)NC(=O)c1ccccc1F`: the “hERG current change (%, negative = inhibition) at 10uM” value is reported as -58.5%.

Turning to `O=C(N/N=C/c1ccc([N+](=O)[O-])cc1)c1c[nH]c2ccccc12`, the “hERG current change (%, negative = inhibition) at 10uM” value is reported as 19.1%.

In the case of `CCc1ccc(-c2cc(C)no2)cc1S(=O)(=O)NCc1ccccc1OC`, the “hERG current change (%, negative = inhibition) at 10uM” value is -15.8%.

Turning to `CC(=O)N(C)c1ccc(NC(=O)c2cnn(C)c2)cc1`, the “hERG current change (%, negative = inhibition) at 10uM” value was 3.39%.

For `CCOc1ccc(OCCCC(=O)Nc2nc3ccccc3[nH]2)cc1`, the “hERG current change (%, negative = inhibition) at 10uM” value is reported as 12%.

Turning to `O=C(NCc1cccs1)C(=O)NCC1OCCCN1S(=O)(=O)c1cccs1` (stereo not drawn), the “hERG current change (%, negative = inhibition) at 10uM” value is -15.3%.

For the compound `CCOc1ccccc1C(=O)Nc1cc(OC)ccc1OC`, the “hERG current change (%, negative = inhibition) at 10uM” value is -3.8%.

As to `COc1cccc(NC(=O)CN(C)C(=O)Cc2c(C)nc3ccccc3c2C)c1`, the “hERG current change (%, negative = inhibition) at 10uM” value is recorded as -62.8%.

Turning to `O=c1cc(N2CCc3ccccc3C2)[nH]c(=O)n1-c1ccc(Cl)cc1`, the “hERG current change (%, negative = inhibition) at 10uM” value is listed as 3.07%.

Take `Oc1cccc(-c2nc3c4c(ncn3n2)-c2ccccc2CC42CCCC2)c1`: the “hERG current change (%, negative = inhibition) at 10uM” value is -7.64%.

Consider `Cc1cc(C)c2cccc(N)c2n1`, for which the “hERG current change (%, negative = inhibition) at 10uM” value is reported as 20.7%.

In the case of `COc1cc(NC(=S)NC(=O)CC(C)C)ccc1NC(=O)c1cc2ccccc2o1`, the “hERG current change (%, negative = inhibition) at 10uM” value is 19.7%.

On to `Cn1ncc(N)c1C(=O)Nc1cccc(C(F)(F)F)c1`, for which the “hERG current change (%, negative = inhibition) at 10uM” value is 1.42%.

With `O=C1CCC(C(=O)OCC(=O)c2c[nH]c3ccccc23)=NN1`, the “hERG current change (%, negative = inhibition) at 10uM” value was 1.19%.

In the case of `CC(=O)c1ccc(-c2nc3ccccc3n2C)o1`, the “hERG current change (%, negative = inhibition) at 10uM” value is listed as 12.7%.
